Test [1] is described as follows: Tanguay_ZF_120hpf_SOMI_legacy: (Legacy) Oregon State University Tanguay Lab 120 Hour Post-fertilization zebrafish Assay for Somite Malformation (AID 2283647). An outline of the steps: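 Somitogenesis defects are recorded as binary calls in whole larvae at 120 hpf after continuous static chemical exposure starting at 6 hpf in dechorionated 5D embryos. DMSO serves as negative control and baseline.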

Test [2] can be described thus: Tanguay_ZF_120hpf_PFIN_legacy: (Legacy) Oregon State University Tanguay Lab 120 Hour Post-fertilization zebrafish Assay for Pectoral Fin Malformation (AID 2283648).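 Further: each larva judged yes or no for fin defect by brightfield with dead larvae skipped.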 An outline of the steps: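 Pectoral fin malformation was recorded as a binary endpoint at 120 hpf in wild-type Tropical 5D larvae, which had been dechorionated and exposed statically from 6 hpf at 28C in 0.64% DMSO. Dead embryos were excluded.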

The nature of test [3]: Tanguay_ZF_120hpf_CFIN_legacy: (Legacy) Oregon State University Tanguay Lab 120 Hour Post-fertilization zebrafish Assay for Caudal Fin Malformation (AID 2283649). The procedure, abridged: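 Single dechorionated 5D wild-type embryos are dosed at 6 hpf (final DMSO 0.64%) and held statically at 28C. Caudal fin malformation is recorded as present or absent at 120 hpf under brightfield, excluding dead embryos.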

Test [4] in a line: Tanguay_ZF_120hpf_PIG_legacy: (Legacy) Oregon State University Tanguay Lab 120 Hour Post-fertilization zebrafish Assay for Pigmentation Malformation (AID 2283650). An outline of the steps: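 Pigment malformation recorded as a binary call at 120 hpf in zebrafish (Tropical 5D) exposed singly from 6 hpf after pronase dechorionation. Static, sealed, 28C exposure, 0.64% DMSO; mortality excludes scoring; positive-direction fit against DMSO.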

The nature of test [5]: Tanguay_ZF_120hpf_CIRC_legacy: (Legacy) Oregon State University Tanguay Lab 120 Hour Post-fertilization zebrafish Assay for Circulatory Malformation (AID 2283651). An outline of the steps: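 Static exposure, 6–120 hpf, 28C, sealed and dark; one dechorionated 5D embryo/well; DMSO 0.64% v/v final. Binary circulation endpoint by brightfield; dead embryos not scored.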
Test [6] in a line: Tanguay_ZF_120hpf_TRUN_legacy: (Legacy) Oregon State University Tanguay Lab 120 Hour Post-fertilization zebrafish Assay for Truncated Body (AID 2283655). An outline of the steps:
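Single dechorionated zebrafish embryos received test chemical from 6 hpf in 0.64% DMSO, kept at 28C. At 120 hpf, brightfield inspection noted any truncated body.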

Test [7] in a line: Tanguay_ZF_120hpf_NC_legacy: (Legacy) Oregon State University Tanguay Lab 120 Hour Post-fertilization zebrafish Assay for Notochord and Tail Malformation (AID 2283656). An outline of the steps:
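Binary notochord-distortion calls, made by brightfield inspection, form the read-out; activity is fitted in the positive direction against DMSO. Exposure ran statically from 6 to 120 hpf at 28C with 0.64% DMSO.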

The nature of test [8]: Tanguay_ZF_120hpf_TR_legacy: (Legacy) Oregon State University Tanguay Lab 120 Hour Post-fertilization zebrafish Assay for Touch Response (AID 2283667). The procedure, abridged:
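Binary touch-response endpoint in larvae at 120 hpf after static waterborne exposure from embryo stage (28°C, 0.64% DMSO vehicle, 5 uM trimethyltin chloride as positive control); embryos dead at 24 or 120 hpf excluded; fitted as gain versus DMSO.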

Test [9] can be described thus: Tanguay_ZF_120hpf_SWIM_legacy: (Legacy) Oregon State University Tanguay Lab 120 Hour Post-fertilization zebrafish Assay for Swim Bladder Malformation (AID 2283654).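 Further: swim bladder malformation in each larva scored yes or no under brightfield.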 An outline of the steps: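 Scoring is binary for swim bladder defects at 120 hpf, by brightfield inspection of zebrafish larvae. Embryos were exposed singly from 6 hpf after pronase dechorionation, at 28C with 0.64% DMSO; mortality excluded scoring.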

Test [10] in a line: STM_H9_CystineISnorm_perc: Stemina devTOX quickPredict H9 human embryonic stem cell (hESC)-based Assay for Cystine (CYSS) Metabolite Biomarker, Normalized (AID 2283713; active means hit-call score of the fitted dose curve at least 0.9, where 1 is the maximum; inactive means score below 0.9). The procedure, abridged:
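UPLC-HRMS read-out: endogenous cystine peak area in spent medium, normalized to isotope-labeled internal standard and to median of 0.1% DMSO controls. Pluripotent H9 cells, 72h exposure, daily medium/compound replenishment; medium from last 24h sampled.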

The nature of test [11]: CCTE_Padilla_ZF_144hpf_TERATOSCORE: (Legacy) CCTE's 144 Hour Post-fertilization zebrafish Assay Teratoscore, Padilla Lab (AID 2283679; active means hit-call score of the fitted dose curve at least 0.9, where 1 is the maximum; inactive means score below 0.9;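 further: zebrafish embryos with chorions exposed by immersion from 6-8 hpf to 5 dpf with daily renewal; teratogenicity score from eye scoring of death hatching and malformations at 144 hpf; higher score means more developmental defects relative to DMSO baseline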). An outline of the steps: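 Larvae scored by eye at 144 hpf for death, hatching and malformations after a day in clean Hanks'. Before that, daily-renewed exposure at 80 uM (0.4% DMSO, 26C) from roughly 6-8 hpf through 5 dpf, 4 embryos per chemical.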

A short description of test [12]: STM_H9_OrnCyssISnorm_ratio: Stemina devTOX quickPredict H9 human embryonic stem cell (hESC)-based Assay for Ornithine (ORN):Cystine (CYSS) Ratio (AID 2283714). The procedure, abridged:
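Ratio of internal-standard-normalized ornithine to cystine, measured by UPLC-HRMS in spent media from the last 24 h. H9 cells kept pluripotent, dosed 72 h with daily media and compound renewal; DMSO 0.1% serves as baseline.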

The test system of test [13] is Thyroperoxidase (TPO), gene 54314. Put plainly: CCTE_Simmons_AUR_rTPO: CCTE's Amplex UltraRed Assay for Thyroperoxidase (TPO) Inhibition, Simmons Lab (AID 2283662).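 Further: potency for loss of signal meaning inhibition of peroxidase activity.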 The procedure, abridged:
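Rat thyroid microsomes (5 ug protein) were incubated with test compound (8 concentrations, 5 nM–87.5 uM final, 0.5% DMSO), 25 uM Amplex UltraRed and 300 uM H2O2 in 200 mM phosphate buffer for 30 min at 37C in the dark; fluorescence read at 544/590 nm.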

A short description of test [14]: CCTE_Simmons_CellTiterGLO_HEK293T: Viability Assessment in CCTE's Assays for Thyroperoxidase (TPO) Inhibition, Simmons Lab (AID 2283665). The procedure, abridged: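 Luminescent ATP readout (CellTiter-Glo, 20 min at room temperature) after 24 hr exposure of HEK293T cells to 5 nM–87.5 uM final compound; signal loss relative to DMSO vehicle indicated cytotoxicity; dichlone titrated as positive control.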

Molecules are shown by their SMILES. Results filed as inconclusive are left out. Calls of active or inactive are those of the source. How the source made its calls, unless noted: active means hit-call score of the fitted dose curve at least 0.9, where 1 is the maximum; inconclusive means response in the unintended direction; inactive means score below 0.9.

For the compound `O=C(N[C@@H](Cc1ccccc1)[C@@H](O)C(=O)N1C[C@@H](O)[C@@H](O)C1)c1cc2cc(Cl)ccc2[nH]1`, the compound was classed as inactive in test [1], in test [2], in [3], in test [4], in [5] and in test [6]. Besides, the outcome in [7] and in [8] was inactive.
Regarding `COc1cc(-c2nc(NC(=O)c3cc4cc(C)cc(C)c4n3CC(=O)O)sc2CCC2CCCCC2)c(OC)cc1Cl`, the compound was classed as inactive in test [1], in test [2], in [3], in test [4], in [9] and in test [6]. Moreover, the compound was called inactive in test [7] and in test [8].
For `CCCCCCCC=O`, the result in [1], in [2], in test [3], in [4], in [5] and in test [6] was inactive. For the same compound, the compound was classed as inactive in [7].
As to `CCCCCCCCCCCC(=O)OC`, the compound was called inactive in [1], in [2], in [3], in test [4], in test [6] and in test [7].
For `Cc1nc(-c2ccc3c(c2)CCN(CCC2CCC(NC(=O)/C=C/c4ccc(F)cc4)CC2)CC3)no1` (stereo unspecified), the compound was called inactive in [1], in test [2], in test [3], in test [4], in [9] and in [6]. Moreover, the call in test [7] and in test [10] was inactive.
Turning to `CN1CCN(Cc2cc(-c3ccc4[nH]c(=O)oc4c3)co2)[C@@H](c2ccc(F)cc2)C1`, the call in test [1], in test [2], in test [3], in test [4], in test [5] and in test [7] was inactive. In addition, the AC50 in test [6] was 16.2 µM (active); in [11], 18.6 µM (active); in test [10], 5 µM (active); in [12], 5 µM (active).
Consider `CCNc1cccc(C)c1`, for which the compound was called inactive in test [1], in test [2], in test [3], in test [4], in [9] and in test [6]. For the same compound, the result in test [14] was inactive. Further, the AC50 in test [13] was 12.1 µM (active).
Regarding `Cc1cc(=O)[nH]c(=S)[nH]1`, the result in [1], in test [2], in [3], in test [4], in [9] and in test [6] was inactive. The call in test [7], in [14] and in test [8] was inactive. Moreover, the AC50 in test [13] is 0.593 µM (active).
Regarding `CC=Cc1ccc(O)c(OC)c1`, the compound was called inactive in [2], in [3], in test [4], in [7] and in test [14]. For the same compound, the results for the AC50 in test [13] and in test [11] were 6.14 µM (active) and 53.8 µM (active), respectively.
For `C=CCOC(=O)c1ccccc1C(=O)OCC=C`, the outcome in [1], in [2], in [4], in [6] and in test [7] was inactive. The concentration at half-maximal activity (AC50) in test [9] is 46.4 µM (active); in [11] it was 16.6 µM (active); in [10], 53.5 µM (active); in test [12], 41.3 µM (active).
With `c1cc(-c2ccncc2)ccn1`, the compound was classed as inactive in [2], in [4], in test [5], in [9] and in test [7].
Consider `Cc1ccc(C(C)C)c(O)c1`, for which the outcome in [2], in test [3], in test [4], in test [6] and in [7] was inactive.

(Values after PubChem BioAssay (EPA / NIEHS).)
